Compounds without any hit were thinned out: in the full panel of roughly 83,000, 20% have a hit.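 Single-concentration screen, 48 h exposure, 96-well plates. Endpoint: percent growth. Below 10 = active.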 Values without a mark were called inactive. Calls of active or inactive are those of the source.

In one experiment the test system is ACHN renal. Nature of the experiment: NCI-60 one-dose screen, 48 h (100 = growth as untreated, 0 = no growth, -100 = all killed). Particulars: 10 µM unless noted.
Regarding `N#Cc1c(-c2ccccc2Cl)cc(-c2c[nH]c3ccccc23)[nH]c1=O`, the growth is 63.9%.

For `CN1CCN(/C(=N\c2sc(-c3ccccc3)nc2-c2ccccc2)c2ccccc2)CC1`, the growth is 95.3%.

Take `COc1ccc(-c2cc(C(=O)NCc3ccccc3)nn2-c2ccc(S(C)(=O)=O)cc2)cc1OC`: the growth was 104%.

Turning to `O=C(COc1ccc(NC(=O)Nc2ccc(Cl)c(Cl)c2)cc1)N=Nc1c(O)[nH]c2ccc(Cl)cc12`, the growth was 20.9%.

With `C=C1CC[C@@H]2[C@]3(C)COC(c4cn(-c5ccccc5)nc4-c4ccccc4)O[C@@H]3CC[C@@]2(C)[C@@H]1C/C=C1/C(=O)OC[C@H]1O` (stereo partly specified), the growth is -95.5% (active).

For the molecule `CC(=O)Nc1cccc(-c2nc3cc(-c4ccc(O)cc4)ccc3n2C)c1`, the growth was 16%.

Take `O=C(/C=C/c1ccc(-c2ccccc2)cc1)c1nc2ccccc2n1Cc1ccc(F)cc1`: the growth is 41.3%.

`Cc1cc2nc3c4ccccc4n(CCNCCN(C)C)c3nc2cc1C`: the growth was 11%.

`c1ccc(-c2csc(Nc3cccc(Nc4nc(-c5ccccc5)cs4)c3)n2)cc1`: the growth is 36.2%.

For the molecule `O=C(N/N=C/c1ccc(-c2ccc(O)cc2)s1)c1[nH]c2ccc(Br)cc2c1-c1ccccc1`, the growth is -2.55% (active).

Consider `COCOc1cc2c(=O)c(C)c(C(=O)N[C@@H](Cc3ccccc3)C(O)C(=O)NCc3ccccc3)oc2cc1OC` (stereo partly specified), for which the growth was 83.7%.

`COc1cc2oc(-c3cccc(C(=O)Nc4ccc(Cl)cc4)c3)cc(=O)c2c(OCCNC(=O)[C@@H](N)CCC(=O)O)c1OC`: the growth is 92.5%.

Take `Cn1cc(-c2nc(N)nnc2-c2c[nH]c3ccc(Br)cc23)c2cccnc21`: the growth was 50.6%.

Take `O=C1c2c(c3c4cc(F)ccc4oc3c3[nH]c4ccc(Br)cc4c23)C(=O)N1O`: the growth was -33.8% (active).

Consider `CCCCNC(=S)Nc1ccc(OCc2nc3ccccc3[nH]2)cc1`, for which the growth is 45.5%.

Turning to `COc1cc(-c2ccc(/C=N/NC(=O)c3[nH]c4ccc(Br)cc4c3-c3ccccc3)s2)cc(OC)c1OC`, the growth was 75.6%.

On to `C=C1CC[C@@H]2[C@]3(C)COC(c4cn[nH]c4-c4ccc(C)cc4)O[C@@H]3CC[C@@]2(C)[C@@H]1C/C=C1/C(=O)OCC1O` (stereo partly specified), for which the growth was -53.5% (active).

On to `COc1cc2c(c(OC)c1OC)C(=O)CC(c1cccc(NC(=O)c3cc(N)ccc3Cl)c1)O2` (stereo unspecified), for which the growth is 50.6%.

As for `COc1cc2c(c(OC)c1OC)C(=O)CC(c1cccc(NC(=O)c3cccc(NC(=O)[C@H](C)NC(=O)OC(C)(C)C)c3)c1)O2` (stereo partly specified), the growth is 41.5%.

For the molecule `C=C1CCC2C3(C)COC(c4cc(F)cc(F)c4)OC3CCC2(C)C1CC(O)C1=CCOC1=O` (stereo unspecified), the growth is 67.8%.

Consider `O=C(/C=C/c1ccc(O)c(O)c1)NC1CCOC1O` (stereo unspecified), for which the growth was 104%.

As to `C/C(=N\N=C1/C(=O)Nc2ccc(Cl)cc21)c1ccc2c(c1)Nc1ccccc1S2`, the growth is -3.77% (active).

In the case of `CC(C)CCNC(=O)N/C(N)=N/c1nc2ccccc2s1`, the growth is 58.4%.

Consider `OCNc1ccc(-n2cnc3cc(-c4ccc(O)cc4)ccc32)cc1C(F)(F)F`, for which the growth was 12.2%.

Regarding `C=C1CCC2C3(C)COC(c4ccc(F)cc4)OC3CCC2(C)C1C/C=C1/C(=O)OCC1O` (stereo unspecified), the growth was -97.6% (active).

As for `O=c1[nH]n(C(=S)N/N=C/c2ccccc2Cl)c(=O)c2ccccc12`, the growth is 5.27% (active).

With `N#Cc1c(-c2cccc(Cl)c2Cl)cc(-c2ccc3ccccc3c2)[nH]c1=O`, the growth is 40.8%.

For the molecule `Clc1cccc(Cl)c1/C=C/c1cc(/C=C/c2ccc(Br)cc2)c2ccccc2n1`, the growth was 100%.

On to `CC(C)c1ccc2c(N)c(C(=O)Nc3ccc(C(F)(F)F)cn3)sc2n1`, for which the growth is 49%.

For `CCN(CC)C(=O)N/C(N)=N/c1nc2ccccc2s1`, the growth was 50.7%.

Regarding `O=C(COc1ccc(NC(=O)Nc2ccc(Cl)c(Cl)c2)cc1)N=Nc1c(O)[nH]c2ccc([N+](=O)[O-])cc12`, the growth was 77.8%.

For `Cc1cc2c(cc1Cl)C(=O)/C(=C/c1ccc(F)cc1)O2`, the growth is 96.9%.

`CCCCOc1ccc(NC(=O)c2sc3nc(C)ccc3c2N)cc1`: the growth was -19.3% (active).

Consider `O=C1Nc2cc(Cl)ccc2/C1=C/c1cccc(OCc2ccccn2)c1`, for which the growth was 16.9%.

`NS(=O)(=O)c1ccc(N=Nc2c(O)n(CC(=O)Nc3ccccc3Cl)c3ccccc23)cc1`: the growth is 6.65% (active).

For the molecule `O=C(Nc1cccc(-n2cnc3cc(-c4ccc(O)cc4)ccc32)c1)C1CC1`, the growth was 15.4%.

Consider `C=C1CC[C@@H]2[C@]3(C)COC(c4cn[nH]c4-c4ccc(OC)cc4)O[C@@H]3CC[C@@]2(C)[C@@H]1C/C=C1/C(=O)OCC1O` (stereo partly specified), for which the growth was 3.82% (active).

Regarding `CC(=O)Nc1ccc(-c2cn(-c3cccc(C(=O)Nc4ccc(N5CCN(C)CC5)cc4)c3)nn2)cn1`, the growth was 88.1%.

A further experiment concerns CAKI-1 renal. The experiment is described as above. Particulars: 10 µM unless noted.
For `N#Cc1c(-c2ccccc2Cl)cc(-c2c[nH]c3ccccc23)[nH]c1=O`, the growth was 55.5%.

For the molecule `CN1CCN(/C(=N\c2sc(-c3ccccc3)nc2-c2ccccc2)c2ccccc2)CC1`, the growth was 72.7%.

As to `COc1ccc(-c2cc(C(=O)NCc3ccccc3)nn2-c2ccc(S(C)(=O)=O)cc2)cc1OC`, the growth is 87.1%.

In the case of `O=C(COc1ccc(NC(=O)Nc2ccc(Cl)c(Cl)c2)cc1)N=Nc1c(O)[nH]c2ccc(Cl)cc12`, the growth is -5.97% (active).

On to `C=C1CC[C@@H]2[C@]3(C)COC(c4cn(-c5ccccc5)nc4-c4ccccc4)O[C@@H]3CC[C@@]2(C)[C@@H]1C/C=C1/C(=O)OC[C@H]1O` (stereo partly specified), for which the growth was -39.7% (active).

On to `CC(=O)Nc1cccc(-c2nc3cc(-c4ccc(O)cc4)ccc3n2C)c1`, for which the growth was 38.5%.

On to `O=C(/C=C/c1ccc(-c2ccccc2)cc1)c1nc2ccccc2n1Cc1ccc(F)cc1`, for which the growth is 49.5%.

With `Cc1cc2nc3c4ccccc4n(CCNCCN(C)C)c3nc2cc1C`, the growth is 14.1%.

In the case of `c1ccc(-c2csc(Nc3cccc(Nc4nc(-c5ccccc5)cs4)c3)n2)cc1`, the growth is 34.9%.

As to `O=C(N/N=C/c1ccc(-c2ccc(O)cc2)s1)c1[nH]c2ccc(Br)cc2c1-c1ccccc1`, the growth is 37.2%.

For the molecule `COCOc1cc2c(=O)c(C)c(C(=O)N[C@@H](Cc3ccccc3)C(O)C(=O)NCc3ccccc3)oc2cc1OC` (stereo partly specified), the growth was 50.5%.

As to `COc1cc2oc(-c3cccc(C(=O)Nc4ccc(Cl)cc4)c3)cc(=O)c2c(OCCNC(=O)[C@@H](N)CCC(=O)O)c1OC`, the growth was 68.9%.

`Cn1cc(-c2nc(N)nnc2-c2c[nH]c3ccc(Br)cc23)c2cccnc21`: the growth was 47.9%.

For the molecule `O=C1c2c(c3c4cc(F)ccc4oc3c3[nH]c4ccc(Br)cc4c23)C(=O)N1O`, the growth is 21.9%.

Regarding `CCCCNC(=S)Nc1ccc(OCc2nc3ccccc3[nH]2)cc1`, the growth is 40%.

For the molecule `COc1cc(-c2ccc(/C=N/NC(=O)c3[nH]c4ccc(Br)cc4c3-c3ccccc3)s2)cc(OC)c1OC`, the growth is 71.6%.

Regarding `C=C1CC[C@@H]2[C@]3(C)COC(c4cn[nH]c4-c4ccc(C)cc4)O[C@@H]3CC[C@@]2(C)[C@@H]1C/C=C1/C(=O)OCC1O` (stereo partly specified), the growth is 50.3%.

As for `COc1cc2c(c(OC)c1OC)C(=O)CC(c1cccc(NC(=O)c3cc(N)ccc3Cl)c1)O2` (stereo unspecified), the growth is 50.3%.

With `COc1cc2c(c(OC)c1OC)C(=O)CC(c1cccc(NC(=O)c3cccc(NC(=O)[C@H](C)NC(=O)OC(C)(C)C)c3)c1)O2` (stereo partly specified), the growth was 42.2%.

`C=C1CCC2C3(C)COC(c4cc(F)cc(F)c4)OC3CCC2(C)C1CC(O)C1=CCOC1=O` (stereo unspecified): the growth was 60.3%.

As to `O=C(/C=C/c1ccc(O)c(O)c1)NC1CCOC1O` (stereo unspecified), the growth was 92.9%.

Take `C/C(=N\N=C1/C(=O)Nc2ccc(Cl)cc21)c1ccc2c(c1)Nc1ccccc1S2`: the growth is 6.63% (active).

On to `CC(C)CCNC(=O)N/C(N)=N/c1nc2ccccc2s1`, for which the growth is 52.1%.

Regarding `OCNc1ccc(-n2cnc3cc(-c4ccc(O)cc4)ccc32)cc1C(F)(F)F`, the growth is 33.5%.

As to `C=C1CCC2C3(C)COC(c4ccc(F)cc4)OC3CCC2(C)C1C/C=C1/C(=O)OCC1O` (stereo unspecified), the growth was -5.17% (active).

Turning to `O=c1[nH]n(C(=S)N/N=C/c2ccccc2Cl)c(=O)c2ccccc12`, the growth was 27.5%.

On to `N#Cc1c(-c2cccc(Cl)c2Cl)cc(-c2ccc3ccccc3c2)[nH]c1=O`, for which the growth was 47.2%.

For `Clc1cccc(Cl)c1/C=C/c1cc(/C=C/c2ccc(Br)cc2)c2ccccc2n1`, the growth was 73.4%.

For the molecule `CC(C)c1ccc2c(N)c(C(=O)Nc3ccc(C(F)(F)F)cn3)sc2n1`, the growth is 55.2%.

For `CCN(CC)C(=O)N/C(N)=N/c1nc2ccccc2s1`, the growth was 36.6%.

Take `O=C(COc1ccc(NC(=O)Nc2ccc(Cl)c(Cl)c2)cc1)N=Nc1c(O)[nH]c2ccc([N+](=O)[O-])cc12`: the growth is 72%.

With `Cc1cc2c(cc1Cl)C(=O)/C(=C/c1ccc(F)cc1)O2`, the growth is 75.3%.

With `CCCCOc1ccc(NC(=O)c2sc3nc(C)ccc3c2N)cc1`, the growth is 26.5%.

For `O=C1Nc2cc(Cl)ccc2/C1=C/c1cccc(OCc2ccccn2)c1`, the growth was 16.8%.

As to `NS(=O)(=O)c1ccc(N=Nc2c(O)n(CC(=O)Nc3ccccc3Cl)c3ccccc23)cc1`, the growth is 16.6%.

In the case of `O=C(Nc1cccc(-n2cnc3cc(-c4ccc(O)cc4)ccc32)c1)C1CC1`, the growth was 26.2%.

Take `C=C1CC[C@@H]2[C@]3(C)COC(c4cn[nH]c4-c4ccc(OC)cc4)O[C@@H]3CC[C@@]2(C)[C@@H]1C/C=C1/C(=O)OCC1O` (stereo partly specified): the growth is -23.4% (active).

As to `CC(=O)Nc1ccc(-c2cn(-c3cccc(C(=O)Nc4ccc(N5CCN(C)CC5)cc4)c3)nn2)cn1`, the growth is 98.2%.

The record behind these values is PubChem BioAssay (NCI).
